PubChem BioAssay (Tox21)
Records with an inconclusive call do not appear. Activity calls are given as the source filed them. Unless noted, the call rests on the fitted dose curve.

What was measured:
[1] = Nuclear factor erythroid 2-related factor 2/antioxidant responsive element (Nrf2/ARE) small molecule agonists: qHTS cell viability counter screen in human keratinocytes (AID 1919968; active means well fitted curve in the direction sought with a large enough effect in the repeat runs; an effect the other way counts as inactive or inconclusive; further: nearly all actives have a fitted effect of over 55% in size; further: potency means the concentration at half of the fitted maximal effect)
Summary of the method: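 Fluorescence read-out from CellTiter-Fluor after 1 h at 37 C. Wells held HaCaT-derived ARE-luciferase reporter cells (1,500/well) treated 23 h with DMSO-dissolved compounds. Run in the same wells as the luciferase agonist read.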

[2] = Nuclear factor erythroid 2-related factor 2/antioxidant responsive element (Nrf2/ARE) small molecule agonists: luciferase reporter gene qHTS assay in human keratinocytes (AID 1919969); further: nearly all actives have a fitted effect of over 35% in size; further: potency means the concentration at half of the fitted maximal effect
[3] = target: Gonadotropin-releasing hormone receptor (Homo sapiens) (UniProt P30968); assay: Human gonadotropin-releasing hormone receptor (GnRHR) small molecule agonists, calcium flux assay in GnRHR-HEK293 cells (AID 1920063); further: nearly all actives have a fitted effect of over 35% in size; further: potency means the concentration at half of the fitted maximal effect
Gonadotropin-releasing hormone receptor (Homo sapiens), sequence (P30968 whole entry, looked up): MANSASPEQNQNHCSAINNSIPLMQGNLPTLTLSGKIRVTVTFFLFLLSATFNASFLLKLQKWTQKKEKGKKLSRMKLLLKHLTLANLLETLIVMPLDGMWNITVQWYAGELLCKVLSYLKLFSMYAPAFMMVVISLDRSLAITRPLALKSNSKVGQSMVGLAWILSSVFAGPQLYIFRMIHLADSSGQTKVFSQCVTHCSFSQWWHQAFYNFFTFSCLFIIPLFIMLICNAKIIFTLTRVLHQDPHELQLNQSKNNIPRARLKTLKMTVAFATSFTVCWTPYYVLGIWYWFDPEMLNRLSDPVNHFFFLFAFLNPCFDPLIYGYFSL
Summary of the method: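 Calcium-dye fluorescence, Ex/Em=480/540, recorded every 1 sec over 3 min after compound addition to GnRHR-HEK293 cells. Cells had been seeded 18 hours earlier and dye-loaded for 1 hour at 37 C. Fifteen concentrations, triplicates.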

[4] = target: KiSS-1 receptor (Homo sapiens) (UniProt Q969F8); assay: Human kisspeptin (KISS1R) small molecule agonists, calcium flux assay in KISS1R-HEK293 cells (AID 1920064; active means well fitted curve in the direction sought with a large enough effect in the repeat runs; an effect the other way counts as inactive or inconclusive; further: potency means the concentration at half of the fitted maximal effect)
KiSS-1 receptor (Homo sapiens), sequence (Q969F8 whole entry, looked up): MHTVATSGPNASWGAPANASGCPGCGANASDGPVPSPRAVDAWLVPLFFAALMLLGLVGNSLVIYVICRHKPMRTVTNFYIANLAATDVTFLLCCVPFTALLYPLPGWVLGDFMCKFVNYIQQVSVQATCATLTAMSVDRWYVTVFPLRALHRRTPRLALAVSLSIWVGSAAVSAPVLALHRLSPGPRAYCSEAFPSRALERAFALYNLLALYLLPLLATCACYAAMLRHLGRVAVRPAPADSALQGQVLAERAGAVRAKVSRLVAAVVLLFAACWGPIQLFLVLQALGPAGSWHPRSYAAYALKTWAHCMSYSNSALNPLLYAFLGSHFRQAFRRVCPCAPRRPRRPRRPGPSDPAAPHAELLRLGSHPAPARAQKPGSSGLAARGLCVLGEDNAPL
Summary of the method: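 Calcium flux read-out: kinetic fluorescence at Ex/Em=480/540, 1 s intervals over 3 min, after pin-tool compound addition to dye-loaded KISS1R-HEK293 cells. Fifteen concentrations, triplicates.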

[5] = G protein-coupled receptor (GPCR) small molecule agonists, calcium flux assay: HEK293 wild type cell line counter screen (AID 1920065)
Summary of the method: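 Agonist mode; 18 h seeding at 37 C, 1 h dye load at 37 C; compounds pinned from DMSO, ATP as positive control; kinetic fluorescence 480/540 nm, 3 min, 1 s reads; 15 concentrations, triplicate.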

[6] = p53 small molecule agonists, cell-based qHTS assay with rat liver microsomes: qHTS cell viability counter screen (AID 1963580); further: nearly all actives have a fitted effect of over 45% in size; further: potency means the concentration at half of the fitted maximal effect
Summary of the method: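 After the beta-lactamase ratio was read, CellTiter-Glo was added to the same wells and luminescence measured at 30 min; cells had been treated 16 h at 37 C with compounds, rat liver microsomes and NADPH (0.5 mg/mL final each).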

[7] = target: 5-hydroxytryptamine receptor 2A (Homo sapiens) (UniProt P28223); assay: 5-hydroxytryptamine receptor 2A (HTR2A) small molecule agonists, cell-based qHTS assay (AID 1963587); further: nearly all actives have a fitted effect of over 30% in size; further: potency means the concentration at half of the fitted maximal effect
5-hydroxytryptamine receptor 2A (Homo sapiens), sequence (P28223 whole entry, looked up): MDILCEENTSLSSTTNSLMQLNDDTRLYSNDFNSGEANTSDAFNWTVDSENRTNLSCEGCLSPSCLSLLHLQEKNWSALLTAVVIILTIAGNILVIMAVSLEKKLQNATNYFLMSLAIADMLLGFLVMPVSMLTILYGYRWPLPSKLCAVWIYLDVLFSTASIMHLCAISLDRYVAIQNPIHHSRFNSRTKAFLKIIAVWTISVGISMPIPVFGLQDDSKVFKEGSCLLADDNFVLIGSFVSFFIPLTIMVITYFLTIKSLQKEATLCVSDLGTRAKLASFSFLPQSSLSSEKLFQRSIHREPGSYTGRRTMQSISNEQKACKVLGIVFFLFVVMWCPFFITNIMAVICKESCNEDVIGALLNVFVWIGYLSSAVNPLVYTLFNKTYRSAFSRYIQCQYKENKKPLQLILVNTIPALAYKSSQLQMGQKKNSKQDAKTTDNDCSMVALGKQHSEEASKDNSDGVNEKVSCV
Summary of the method: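 CHO cells stably expressing human HTR2A, plated 18 h, loaded with calcium dye 1 h at 37 C. Agonist mode: compounds added and intracellular calcium fluorescence recorded kinetically for 2 min at 1 sec intervals.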

[8] = target: Muscarinic acetylcholine receptor M1 (Homo sapiens) (UniProt P11229); assay: Cholinergic receptor muscarinic 1 (CHRM1) small molecule antagonists, cell-based qHTS assay (AID 1963588); further: nearly all actives have a fitted effect of over 40% in size
Muscarinic acetylcholine receptor M1 (Homo sapiens), sequence (P11229 whole entry, looked up): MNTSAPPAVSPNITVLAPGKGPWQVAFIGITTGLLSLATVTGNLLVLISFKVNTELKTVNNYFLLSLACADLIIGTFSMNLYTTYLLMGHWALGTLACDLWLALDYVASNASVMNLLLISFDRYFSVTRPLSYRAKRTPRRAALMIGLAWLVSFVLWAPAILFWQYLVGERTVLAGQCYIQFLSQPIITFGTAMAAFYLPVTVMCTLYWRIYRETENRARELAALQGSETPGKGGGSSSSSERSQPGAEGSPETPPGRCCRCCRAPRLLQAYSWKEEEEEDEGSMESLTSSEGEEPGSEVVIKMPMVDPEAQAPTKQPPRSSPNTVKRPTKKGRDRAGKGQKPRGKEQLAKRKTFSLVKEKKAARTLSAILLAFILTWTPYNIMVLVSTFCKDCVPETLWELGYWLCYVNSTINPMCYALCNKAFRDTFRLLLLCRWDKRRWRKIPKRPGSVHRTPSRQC
Summary of the method: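 Compounds were tested at 15 concentrations in three independent runs. Dye-loaded CHRM1-CHO cells were exposed 5 min at room temperature before stimulation by acetylcholine added at 50nM. Intracellular calcium was read kinetically on FDSS for 3 min.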

[9] = target: Muscarinic acetylcholine receptor M1 (Homo sapiens) (UniProt P11229); assay: Cholinergic receptor muscarinic 1 (CHRM1) small molecule agonists, cell-based qHTS assay (AID 1963589); further: nearly all actives have a fitted effect of over 35% in size; further: potency means the concentration at half of the fitted maximal effect
Summary of the method: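 Calcium flux read-out: kinetic fluorescence at 1 sec intervals after pin-tool compound addition to dye-loaded CHRM1-CHO cells (human M1). Agonist mode; 15 concentrations tested in triplicate independent runs.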

[10] = cAMP Responsive Elements (CRE) small molecule agonists, cell-based qHTS assay (AID 1963590)
Summary of the method: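 Beta-lactamase reporter readout: LiveBLAzer B/G FRET substrate, 2 h at room temperature, added after 3 h compound treatment of CRE-bla HEK 293T cells at 37 C/5% CO2.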

[11] = cAMP Responsive Elements (CRE) small molecule antagonists, cell-based qHTS assay (AID 1963591; active means well fitted inhibition curve with a large enough effect in the signal ratio in the repeat runs, not every such curve was filed as active; the % refers to the signal ratio; further: potency means the concentration at half of the fitted maximal effect)
Summary of the method: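 HEK293T CRE-bla; 18 h preincubation; compound pin-transfer; NKH477 0.25 uM final, 3 h, 37 C; LiveBLAzer FRET substrate 2 h RT.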

[12] = target: D(2) dopamine receptor (Homo sapiens) (UniProt P14416); assay: Dopamine D2 receptor (DRD2) small molecule agonists, cell-based qHTS assay (AID 1963594); further: nearly all actives have a fitted effect of over 35% in size
D(2) dopamine receptor (Homo sapiens), sequence (P14416 whole entry, looked up): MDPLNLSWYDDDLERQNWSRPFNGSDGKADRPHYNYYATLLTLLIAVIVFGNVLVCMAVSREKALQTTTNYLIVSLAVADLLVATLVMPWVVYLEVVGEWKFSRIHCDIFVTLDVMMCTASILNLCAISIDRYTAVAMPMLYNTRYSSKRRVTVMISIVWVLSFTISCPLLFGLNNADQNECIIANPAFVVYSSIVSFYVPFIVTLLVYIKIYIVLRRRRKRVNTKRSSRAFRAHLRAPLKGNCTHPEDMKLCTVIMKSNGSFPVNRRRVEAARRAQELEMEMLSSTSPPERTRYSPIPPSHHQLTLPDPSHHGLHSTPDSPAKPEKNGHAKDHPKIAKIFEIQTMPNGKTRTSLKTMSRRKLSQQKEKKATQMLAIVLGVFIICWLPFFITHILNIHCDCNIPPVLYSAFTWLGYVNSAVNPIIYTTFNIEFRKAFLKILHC
Summary of the method: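 HEK293 cells stably expressing human DRD2, pre-treated with PDE inhibitor Ro20-1724 (0.1 mM final) and compound 10 min at room temperature, then stimulated with NKH477 (200nM […]) for 30 min. cAMP read by HTRF (665/620 nm).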

[13] = p53 small molecule agonists, cell-based qHTS assay: qHTS cell viability counter screen (AID 1963581); further: nearly all actives have a fitted effect of over 45% in size; further: potency means the concentration at half of the fitted maximal effect
Summary of the method: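 Cytotoxicity read-out: ATP-based luminescence (CellTiter-Glo, 30 min RT) measured in the same wells as the p53 reporter assay, HCT-116 p53RE-bla cells, 16 h compound exposure at 37 C.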

[14] = p53 small molecule agonists, cell-based qHTS assay (AID 1963582; active means well fitted activation curve with a large enough effect in the signal ratio in the repeat runs, not every such curve was filed as active; the % refers to the signal ratio)
Summary of the method: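 Fluorescence intensity read-out of a beta-lactamase reporter under a p53 response element. Cells were exposed to DMSO-dissolved compounds for 16 h at 37 C, then developed with FRET substrate for 2 h at RT.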

[15] = target: D(2) dopamine receptor (Homo sapiens) (UniProt P14416); assay: Dopamine D2 receptor (DRD2) small molecule antagonists, cell-based qHTS assay (AID 1963595; active means well fitted inhibition curve with a large enough effect in the signal ratio in the repeat runs, with a control signal flat; the % refers to the signal ratio)
Summary of the method: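 Stable D2 receptor HEK293 line, 24 h after seeding. Compound preincubated 10 min, then quinpirole (12 nM) with forskolin analogue NKH477 (200 nM), 30 min, room temperature. Detection by time-resolved FRET of cAMP.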

[16] = target: 5-hydroxytryptamine receptor 2A (Homo sapiens) (UniProt P28223); assay: 5-hydroxytryptamine receptor 2A (HTR2A) small molecule antagonists, cell-based qHTS assay (AID 1963586); further: nearly all actives have a fitted effect of over 45% in size
Summary of the method: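 CHO cells stably expressing human HTR2A were plated for 18 h at 37 C, then loaded with calcium dye for 1 h. Compounds were preincubated 5 min at room temperature before DOI (4 nM solution) was added. Kinetic fluorescence was read for 3 min.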

[17] = target: Beta-2 adrenergic receptor (Homo sapiens) (UniProt P07550); assay: Adrenergic beta2 receptor (ADRB2) small molecule antagonists, cell-based qHTS assay (AID 1963592); further: nearly all actives have a fitted effect of over 50% in size; further: potency means the concentration at half of the fitted maximal effect
Beta-2 adrenergic receptor (Homo sapiens), sequence (P07550 whole entry, looked up): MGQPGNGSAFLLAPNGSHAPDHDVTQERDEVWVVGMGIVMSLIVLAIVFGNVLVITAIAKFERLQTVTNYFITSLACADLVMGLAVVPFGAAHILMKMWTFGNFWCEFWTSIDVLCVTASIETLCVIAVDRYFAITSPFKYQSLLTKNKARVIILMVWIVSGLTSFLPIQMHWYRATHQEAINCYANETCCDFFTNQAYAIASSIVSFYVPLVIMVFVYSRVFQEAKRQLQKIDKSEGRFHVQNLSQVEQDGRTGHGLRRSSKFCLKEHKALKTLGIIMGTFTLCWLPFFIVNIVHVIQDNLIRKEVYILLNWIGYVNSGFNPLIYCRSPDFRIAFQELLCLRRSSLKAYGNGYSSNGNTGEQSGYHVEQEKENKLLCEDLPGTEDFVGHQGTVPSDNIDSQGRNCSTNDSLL
Summary of the method: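 Assay format: CHO-ADRB2 cells, 18-20hr seeding at 37C/5% CO2, then compound plus 1nM isoproterenol agonist mix for 0.5hr RT. Homogeneous time-resolved fluorescence cAMP detection after 1hr, expressed as 665/615 nm ratio.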

[18] = target: Beta-2 adrenergic receptor (Homo sapiens) (UniProt P07550); assay: Adrenergic beta2 receptor (ADRB2) small molecule agonists, cell-based qHTS assay (AID 1963593);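 further: CHO cells stably overexpressing human ADRB2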
Summary of the method: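 CHO cells stably over-expressing ADRB2 were plated overnight at 37C, then dosed with compounds plus a stimulation mix containing 100uM IBMX and 25uM Ro-20-1724 for 0.5hr at room temperature. cAMP was measured by HTRF competition, 1hr.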

[19] = p53 small molecule agonists, cell-based qHTS assay with rat liver microsomes (AID 1963578)
Summary of the method: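 Each plate received p53RE-bla cells, then compound, then rat liver microsomes and NADPH (both 0.5 mg/mL final). Plates were held 16 h at 37 C, and beta-lactamase activity was detected with LiveBLAzer over 2 h.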

[20] = p53 small molecule agonists, cell-based qHTS assay with human liver microsomes: qHTS cell viability counter screen (AID 1963579); further: nearly all actives have a fitted effect of over 45% in size
Summary of the method: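 Tox21 library compounds, delivered from DMSO stocks, were tested on p53RE-bla cells together with 0.5 mg/mL human liver microsomes and 0.5 mg/mL NADPH (final) over 16 h at 37 C; CellTiter-Glo luminescence served as the cytotoxicity measure.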

Measured: Potency

C=CCOc1ccccc1OCC(O)CNC(C)C (configuration not stated)
not listed: [13] | [14] | [15] | [16] | [17] | [18] | [19] | [20]
inactive: all other assays above

CC(C)NCC(O)COc1ccc(CC(N)=O)cc1 (configuration not stated)
inactive: [1] | [2] | [3] | [4] | [5] | [13] | [14] | [10] | [11] | [12] | [15]

CCCOC(OCCC)OCCC
not listed: [8] | [9] | [14] | [19] | [20]
inactive: all other assays above

CO[C@@]1(NC(=O)Cc2cccs2)C(=O)N2C(C(=O)O)=C(COC(N)=O)CS[C@@H]21
not listed: [14] | [16] | [18] | [19] | [20]
inactive: all other assays above

C[C@@H](C1=C(CCN(C)C)Cc2ccccc21)c1ccccn1
not listed: [8] | [12] | [13] | [14] | [18] | [19] | [20]
inactive: all other assays above

CC(=O)NCCCS(=O)(=O)O
active: [3] 15 µM | [4] 11.9 µM | [7] 18.9 µM | [9] 23.8 µM
not listed: [5] | [14] | [16] | [18]
inactive: all other assays above

CC(=O)SCc1ccco1
not listed: [8] | [9] | [14] | [18] | [19] | [20]
inactive: all other assays above

COc1ccnc(CS(=O)c2nc3cc(OC(F)F)ccc3[nH]2)c1OC (configuration not stated)
inactive: [1] | [2] | [3] | [4] | [5] | [6] | [13] | [10] | [17] | [12]

CC/C=C\C/C=C\C/C=C\CCCCCCCC(=O)OCC
active: [2] 70.1 µM
not listed: [10] | [11] | [13] | [14] | [15] | [19] | [20]
inactive: all other assays above

CC1=C(C(=O)O)N2C(=O)[C@@H](NC(=O)[C@H](N)c3ccccc3)[C@H]2SC1
inactive: [1] | [2] | [3] | [4] | [5] | [10] | [11] | [17] | [18] | [12] | [15]

O=C(Nc1ccc(Cl)c(Cl)c1)c1cc(Cl)cc(Cl)c1O
active: [1] 3.44 µM | [2] 27.3 µM | [6] 40.8 µM | [13] 4.08 µM | [17] 24.3 µM
inactive: [3] | [4] | [19] | [12] | [15]

CCn1nc(C(=O)O)c(=O)c2cc3c(cc21)OCO3
not listed: [6] | [10] | [11] | [18] | [19] | [20]
inactive: all other assays above

C=CC(=O)OCC(C)OCC(C)OCC(C)OC(=O)C=C (configuration not stated)
active: [1] 61.1 µM | [2] 24.3 µM
inactive: [3] | [4] | [19] | [13] | [16] | [7] | [8] | [9] | [17] | [15]

CC1(C)[C@H](C(=O)O)N2C(=O)C[C@H]2S1(=O)=O
inactive: [1] | [2] | [3] | [4] | [5] | [14] | [10] | [17] | [12] | [15]
active: [11] 1.33 µM

Cc1ccc(OC(=O)CC(C)C)cc1
not listed: [9] | [13] | [14] | [19] | [20]
inactive: all other assays above

CC(C)NC[C@@H](O)COc1ccc(CC(N)=O)cc1
inactive: [1] | [2] | [3] | [4] | [5] | [14] | [10] | [11] | [12] | [15]

C=CC(=O)OCCn1c(=O)n(CCOC(=O)C=C)c(=O)n(CCOC(=O)C=C)c1=O
active: [1] 30.6 µM | [2] 15.4 µM
inactive: [3] | [4] | [5] | [16] | [8] | [9] | [12] | [15]

Cc1nccn1-c1ccc(Sc2cccc(C3(C(N)=O)CCOCC3)c2)cc1
not listed: [8] | [10] | [11] | [14] | [15] | [18] | [19] | [20]
inactive: all other assays above

CCN(CC)c1ccc2c(c1)Oc1cc(N(CC)CC)ccc1C21OC(=O)c2ccccc21
inactive: [2] | [19] | [20] | [14] | [8] | [10] | [11]
active: [1] 9.44 µM | [3] 19 µM | [4] 23.9 µM | [7] 21.3 µM | [9] 23.9 µM

O=C1NCCN1CCN1CCC(c2cn(-c3ccc(F)cc3)c3ccc(Cl)cc23)CC1
inactive: [2] | [3] | [4] | [5] | [6] | [13] | [7] | [9] | [17] | [12]
active: [1] 11.9 µM
